# Data from PubChem BioAssay (NCI).
# The panel holds about 79,000 compounds, 15% with a hit somewhere; the sample as a whole holds those more often. Active and inactive are the calls of the source. No stated cut-off is given here; in the data, active means growth inhibition above about 70%; inactive means the rest.
# Assay: NCI Yeast Anticancer Drug Screen. Data for the rad50 strain (AID 155);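 further: 0% = growth of vehicle-only cultures of the same strain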
# Conditions: S. cerevisiae rad50 strain growth inhibition; at 5.0 µM (retest, dose inferred, filed as 0.5); active compounds read high
# Procedure, shortened: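 Growth of the mutant yeast was measured after compound exposure and referenced to vehicle-treated cultures.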
row,SMILES,growth inhibition
1,CCSC1(SCC)C(=O)OC2=C(CCCC2)C1N1CCOCC1 (stereo not given),1% (inactive)
2,NC(=O)C(CCc1cccc2ccccc12)c1ccccc1 (stereo not given),6% (inactive)
3,NC(CCCCCC(N)C(=O)O)C(=O)O (stereo not given),-165% (inactive)
4,CN(C)CC(CN(C)C)C(=O)C1CCCCC1,25% (inactive)
5,O=C1/C(=C/c2ccc([N+](=O)[O-])cc2)Sc2scc(-c3cccc([N+](=O)[O-])c3)[n+]21,69% (inactive)
6,CC(C)(C)c1cc(C(P(=O)(c2ccccc2)c2ccccc2)P(=O)(c2ccccc2)c2ccccc2)cc(C(C)(C)C)c1O,3% (inactive)
7,COC(=O)c1cc(=O)n(-c2ccccc2C(F)(F)F)c(SC)n1,24% (inactive)
8,CSC(SC)=C1C(=O)NC(Cc2ccccc2)C1=O (stereo not given),6% (inactive)
9,c1ccc(C(c2ccccc2)c2ccc3ccccc3n2)cc1,-3% (inactive)
10,CN(C)c1nc(N(C)C)nc([N+](C)(C)C)n1,1% (inactive)
11,CCCNC(=S)N/N=C(/C)c1nccc2ccccc12,9% (inactive)
12,OC(CN1CCc2ccccc2C1)c1ccc2ccccc2c1 (stereo not given),23% (inactive)
13,Nc1nc(N)c2nc(CNc3ccc(C(=O)NC(CCC(=O)O)C(=O)O)cc3)ccc2n1 (stereo not given),-2% (inactive)
14,O=c1c2ccccc2c2ccccc2n1O,93% (active)
15,CC(=O)N1c2ccccc2Sc2ccc3ccc(C(=O)CCl)cc3c21,81% (active)
16,CC(NNC(=S)N1CC2CCC(CC2)C1)c1nccc2ccccc12 (stereo not given),98% (active)
17,O=C1O/C(=C(\Cc2ccccc2)c2ccccc2)N(c2ccccc2)C1=O,5% (inactive)
18,S=c1sc2ccccc2n1C=Nc1ccccc1,-2% (inactive)
19,CSc1nc(NC2OC(CO)C(O)C(O)C2O)c(Cl)c(=O)[nH]1 (stereo not given),-1% (inactive)
20,C=CCN1/C(=C\C=C\c2ccc3cc(C)ccc3[n+]2CC=C)C=Cc2cc(C)ccc21,58% (inactive)

row,SMILES,growth inhibition
1,S=c1[nH]nc(SCc2ccc(Cl)c(Cl)c2)c2[nH]cnc12,-4% (inactive)
2,Nc1ccc(C(=O)/C=C/c2ccccn2)cc1,3% (inactive)
3,CCOC(=O)C(C(=O)O)(C(c1ccccc1)c1ccccc1)C(c1ccccc1)c1ccccc1,97% (active)
4,CSC(=S)n1nc(-c2ccccc2)c(N=Nc2ccc(Br)cc2)c1-c1ccccc1,6% (inactive)
5,COc1ccc([N+](=O)[O-])cc1Nc1c2ccccc2nc2ccccc12,6% (inactive)
6,C=CCN1/C(=C/C=C\c2sc3ccccc3[n+]2CC=C)Sc2ccccc21,60% (inactive)
7,COc1ccc(/C=C/C(C(=O)O)C(=O)O)cc1,19% (inactive)
8,CN(C)C(=O)c1cc(Br)cc(-c2ccccc2)c1O,4% (inactive)
9,Cc1cc(N=[N+]=[N-])c2cc(C3CCCCC3)ccc2n1,12% (inactive)
10,[Cu+2].[O-]/N=C/c1cccc(O)c1[O-].[O-]/N=C/c1cccc(O)c1[O-],-16% (inactive)
11,c1ccc(Cn2nnc(-c3ccccc3)c2-c2ccccc2)cc1,-2% (inactive)
12,CCOc1ccc2nc(Cl)sc2c1,-17% (inactive)
13,CCOC(=O)c1sc2c(c1O)c(=O)n(-c1ccccc1)c(=S)n2-c1ccccc1,84% (active)
14,O=C(O)c1c[nH]c2cc(Cl)ccc2c1=O,4% (inactive)
15,Cc1cc2c(cc1O)CC[C@@H]1[C@@H]2CC[C@]2(C)[C@@H](O)CC[C@@H]12,-29% (inactive)
16,NC(=O)NOCC1NC(=O)NC1=O (stereo not given),-24% (inactive)
17,CCOC(=O)c1cnc2cc3cccccc3n2c1=O,4% (inactive)
18,CC(CO)CCC(=O)C(C)C1C(=O)CC2CC3CC(O)CCC3(C)CC21C (stereo not given),3% (inactive)
19,N#CSC#Cc1ccc(C#CSC#N)cc1,100% (active)
20,CCS/C(SC)=C(/c1ccccc1)[P+](c1ccccc1)(c1ccccc1)c1ccccc1,98% (active)
